Giardia FBPA inh = qHTS Assay for Inhibitors of Fructose-1,6-bisphosphate Aldolase from Giardia Lamblia | purified Giardia FBPA | Potency, µM (series often up to 59.6 µM), for inactives: top-dose activity, negative = inhibition, actives largely listed as inhibitors | 0.71% of 290,000 active; note: potency is the fitted concentration of half-maximal effect; % is set by controls: 0 for no effect and ±100 for the full control effect; nearly all actives have a fitted effect of over 55% in size
Target sequence (A8B2U2 whole entry, looked up): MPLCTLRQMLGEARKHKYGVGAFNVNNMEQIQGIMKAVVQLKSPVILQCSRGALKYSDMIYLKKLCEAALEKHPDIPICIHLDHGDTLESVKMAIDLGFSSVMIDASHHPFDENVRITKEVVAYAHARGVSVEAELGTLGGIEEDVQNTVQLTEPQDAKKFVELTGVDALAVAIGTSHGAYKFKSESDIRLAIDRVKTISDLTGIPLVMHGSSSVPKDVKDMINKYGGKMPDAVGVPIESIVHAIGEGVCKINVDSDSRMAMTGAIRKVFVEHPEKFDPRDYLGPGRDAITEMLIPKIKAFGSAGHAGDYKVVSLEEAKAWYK
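Giardia FBPA (40 nM reagent) was preincubated 10 min at RT with compound (up to 57.5 uM final), then substrate plus GAPDH/TPI/NAD/arsenate coupling system with diaphorase/resazurin was added; resorufin fluorescence (525/598 nm) was read after 20 min.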
LmPK inhibitor = qHTS Assay for Inhibitors of Leishmania Mexicana Pyruvate Kinase (LmPK). Q27686. purified LmPK, Kinase-Glo ATP luminescence, 1 h. Potency, µM (titrated, usually from 57.5 µM), without a hit: at the highest dose activity change, negative = inhibition, most hits filed as inhibitors. 0.37% of 290,000 active; note: potency is the fitted concentration of half-maximal effect; % is set by controls: 0 for no effect and ±100 for the full control effect
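Screened at intermediate enzyme activity to detect both inhibitors and activators: LmPK at 0.1 nM, with a 0.5 nM enzyme column as activation reference. PEP 0.5 mM, ADP 0.1 mM; ATP detected by luminescence after 1 h.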
Tb PYK inh = qHTS of Trypanosoma Brucei Inhibitors; TbPYK enzyme, Kinase-Glo Plus ATP luminescence, 45 min; pyruvate kinase (Trypanosoma brucei), Q57TT1; 0.12% of 410,000 active; AID 624173, 2012; Potency, µM (series often up to 76.8 µM), for the others: top-dose activity, negative = inhibition, hits mostly inhibitors; note: potency is the fitted concentration of half-maximal effect; % is set by controls: 0 for no effect and ±100 for the full control effect; nearly all actives have a fitted effect of over 50% in size
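TbPYK + substrate in 50 mM TEA pH 7.2, 100 mM KCl, 10 mM MgCl2, 0.05% BSA, 0.01% Tween-20; cpd pinned; ADP 130 uM final; 45 min RT; Kinase-Glo Plus 10 min; luminescence endpoint.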
CHX counter = Cycloheximide Counterscreen for Small Molecule Inhibitors of Shiga Toxin. cell reporter, cycloheximide protein synthesis inhibition counterscreen. max response, %. 12% of 300,000 active. AID 2314, 2010; in the data active = max response mostly above about 13%, no sharp cut-off; inactive = mostly below about 14%; note: read at 38.3 µM for the half of the compounds with a filed dose; 0% is about no effect
Shiga toxin inh = A qHTS for Small Molecule Inhibitors of Shiga Toxin; AID 2315, 2010; 9.2% of 290,000 active; Vero cells, Shiga toxin protein synthesis inhibition reporter; inhibition, % at 38.7 µM; in the data active = inhibition mostly above about 28%, no sharp cut-off; inactive = mostly below about 43%; note: 0% is about no effect
RE007 growth inh = qHTS Assay for Inhibitors of the HIV-1 protein Vpr; Potency, µM (series often up to 92.2 µM), without a hit: at the highest dose activity change, negative = less growth, usual class: inhibitors; 0.21% of 360,000 active; S. pombe RE007 Vpr strain, BacTiter-Glo ATP luminescence, 24 h; active = well fitted falling curve with a large enough effect; inconclusive = small, poorly fitted or top-dose-only effect; inactive = no such curve, though single readings can be large or run the other way; note: potency is the fitted concentration of half-maximal effect; % is set by controls: 0 for no effect and ±100 for the full control effect; nearly all actives have a fitted effect of over 50% in size
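Fission yeast strain RE007, carrying one chromosomally integrated HIV-1 vpr copy, was seeded at OD 0.01 in PMG+AL medium with 23 nL pinned compound. After 24 h at 30 °C and 99% humidity, viability was read by BacTiter-Glo luminescence.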
Active calls of the source: *; [ ] = another dose, or the depositor's remark. Shown is part of a subset that was picked to be rich in hits. Unless noted, calls come from the whole dose curve; as a rule, active = well fitted curve in the direction sought with a large enough effect; inconclusive = small, poorly fitted or top-dose-only effect, or another doubt; inactive = no such curve, though single readings can be large; an effect the other way counts as inactive or inconclusive.

How did Oc1c(C=Nc2ccccc2)sc(=S)n1Cc1ccccc1 do in these assays?
Giardia FBPA inh: -14.0%; LmPK inhibitor: -2.1%; Tb PYK inh: 4.7%; CHX counter: 1.1; Shiga toxin inh: 4.0; RE007 growth inh: -19.1%

What do the screens show for `CC1(C(=O)NC2CCc3ccccc32)CCN1CCc1ccccc1` (stereo unspecified)?
Tb PYK inh: 1.2%; RE007 growth inh: -20.8%

How did O=C(NC(=S)N(Cc1ccccc1)Cc1ccccc1)C1CCCCC1 do in these assays?
Giardia FBPA inh: 4.1%; LmPK inhibitor: -2.5%; Tb PYK inh: 0.0%; CHX counter: 8.0; Shiga toxin inh: -12.0; RE007 growth inh: 13.4%

How did Cc1nc(-c2ccc(C(=O)N3CCOCC3)cc2)cs1 do in these assays?
Giardia FBPA inh: 18.1%; LmPK inhibitor: -10.4%; Tb PYK inh: -18.1%; CHX counter: 31.7*; Shiga toxin inh: 47.8; RE007 growth inh: 10.0%

How did O=C(Nc1ccc2c(c1)OCCO2)C(=O)NC1CC1 do in these assays?
Giardia FBPA inh: -5.2%; LmPK inhibitor: -3.9%; Tb PYK inh: -5.7%; CHX counter: 29.2*; Shiga toxin inh: 80.4*; RE007 growth inh: -4.4%

Results for O=C1c2ccccc2C(=O)N1CCc1ccccc1 ?
Tb PYK inh: -6.8%; RE007 growth inh: 0.3%

How did COc1ccc2cc(C3CC=C(CO)CN3S(=O)(=O)c3ccccc3[N+](=O)[O-])n(C(=O)OC(C)(C)C)c2c1 (stereo unspecified) do in these assays?
RE007 growth inh: 13.6%

How did Cc1ccc(/C=N/NC(=O)CSc2nc3ccccc3[nH]2)o1 do in these assays?
LmPK inhibitor: -2.9%; Tb PYK inh: -3.3%; CHX counter: 17.9*; Shiga toxin inh: 21.3; RE007 growth inh: -16.6%

What do the screens show for `CCOc1ccc(NC(=O)Cn2nnc(C(=O)NCCc3ccccc3)c2N)cc1`?
Tb PYK inh: -0.3%

What do the screens show for `CCC(C)c1ccc(NC(=O)Nc2cccnc2)cc1` (stereo unspecified)?
Giardia FBPA inh: 15.1%; LmPK inhibitor: -2.5%; Tb PYK inh: -9.3%; CHX counter: 79.6*; Shiga toxin inh: 76.4*; RE007 growth inh: -8.2%

What do the screens show for `COc1cc(/C=C(\C#N)c2nc3ccccc3s2)ccc1OCC(=O)Nc1ccccc1`?
Giardia FBPA inh: 1.1%; LmPK inhibitor: 4.4%; Tb PYK inh: 3.4%; CHX counter: 11.0; Shiga toxin inh: 36.0; RE007 growth inh: 2.1%

What do the screens show for `O=C(Cc1nc2ccccc2[nH]1)c1ccc(Br)cc1`?
Giardia FBPA inh: -0.6%; LmPK inhibitor: 6.0%; Tb PYK inh: -4.0%; CHX counter: 28.5*; Shiga toxin inh: 76.5*; RE007 growth inh: inconclusive

How did CCCCCCC(=O)Oc1cccc(C2=CC(=O)CC(C)(C)C2=O)c1 do in these assays?
Tb PYK inh: 3.8%; RE007 growth inh: 1.1%

What do the screens show for `CSCc1ccc(C(=O)NC2CC(C)(C)Cc3c2cnn3-c2ccc(F)cc2)o1` (stereo unspecified)?
Giardia FBPA inh: 16.9%; LmPK inhibitor: -3.3%; Tb PYK inh: 0.0%; CHX counter: 28.0*; Shiga toxin inh: -2.3; RE007 growth inh: 14.6%

Results for Cc1cc(/C=C(\C#N)C(=O)OCC#N)c(C)n1CC(C)C ?
Giardia FBPA inh: 4.5%; LmPK inhibitor: 0.2%; Tb PYK inh: 10.3%; CHX counter: 28.1*; Shiga toxin inh: 59.5*; RE007 growth inh: 1.3%

How did CCOc1ccccc1Oc1coc2cc(OC(=O)N(C)C)ccc2c1=O do in these assays?
Giardia FBPA inh: 1.7%; LmPK inhibitor: -4.2%; Tb PYK inh: -7.2%; CHX counter: 36.1*; Shiga toxin inh: 55.2*; RE007 growth inh: -2.7%

Results for COC(=O)COc1ccc(NC(=O)C2CCCO2)cc1 (stereo unspecified) ?
Giardia FBPA inh: 4.0%; LmPK inhibitor: -6.1%; Tb PYK inh: -4.6%; CHX counter: 6.1; Shiga toxin inh: 15.9; RE007 growth inh: -5.9%

What do the screens show for `COc1ccc(S(=O)(=O)N(n2c(C)nnc2-n2nc(C)cc2C)S(=O)(=O)c2ccc(OC)cc2)cc1`?
Giardia FBPA inh: inconclusive; LmPK inhibitor: -4.8%; Tb PYK inh: -4.4%; CHX counter: 21.2*; Shiga toxin inh: 20.3; RE007 growth inh: 2.1%

What do the screens show for `O=C(COc1ccc2c(c1)OCO2)Nc1cccc(F)c1`?
Giardia FBPA inh: -3.8%; LmPK inhibitor: -0.7%; Tb PYK inh: -5.0%; CHX counter: 34.6*; Shiga toxin inh: 100.9*; RE007 growth inh: -9.8%

What do the screens show for `CC(C)(C)OC(=O)N1CCC(CC2CC(c3cccc(Br)c3)=NO2)(C(=O)NCC2CCCCC2)CC1` (stereo unspecified)?
Giardia FBPA inh: 9.7%; LmPK inhibitor: -1.6%; Tb PYK inh: 3.4%; CHX counter: 13.1*; Shiga toxin inh: 25.6; RE007 growth inh: -9.2%

How did Cc1ccc(C)c(OCCn2nnc3ccccc32)c1 do in these assays?
Giardia FBPA inh: -1.5%; LmPK inhibitor: 1.0%; Tb PYK inh: 2.1%; CHX counter: 32.6*; Shiga toxin inh: 33.6*; RE007 growth inh: inconclusive

How did Cc1ccc(C)c(S(=O)(=O)N2CCCOC2CNC(=O)C(=O)NCc2ccccn2)c1 (stereo unspecified) do in these assays?
LmPK inhibitor: 0.2%; Tb PYK inh: 5.4%; CHX counter: 1.5; Shiga toxin inh: -5.5; RE007 growth inh: -17.7%

Results for C1=C(CCNc2ncnc3nc[nH]c23)CCCC1 ?
Giardia FBPA inh: -8.6%; LmPK inhibitor: -9.6%; Tb PYK inh: -0.6%; CHX counter: 36.7*; Shiga toxin inh: 38.5*; RE007 growth inh: 9.7%

Results for CN(CC(=O)NCCc1ccccc1)S(=O)(=O)c1cccs1 ?
Giardia FBPA inh: 13.9%; LmPK inhibitor: -1.8%; Tb PYK inh: -9.4%; CHX counter: 14.7; Shiga toxin inh: 21.6; RE007 growth inh: -3.0%

How did CC1CN(C(=O)/C=C/c2ccccc2[N+](=O)[O-])CC(C)O1 (stereo unspecified) do in these assays?
Giardia FBPA inh: -0.5%; LmPK inhibitor: -0.8%; Tb PYK inh: -5.1%; CHX counter: 0.7; Shiga toxin inh: -6.6; RE007 growth inh: -10.3%

Results for CCOc1ccc(OCC)c(NC(=O)c2cc(S(=O)(=O)N3CCc4ccccc43)cn2C)c1 ?
Tb PYK inh: 6.6%

Results for COc1cc(OC)cc(C(=O)Nc2ccc(CN3CCCCC3)cc2)c1 ?
Giardia FBPA inh: 6.2%; LmPK inhibitor: 3.5%; Tb PYK inh: -0.2%; CHX counter: -2.1; Shiga toxin inh: 10.9; RE007 growth inh: 2.8%

Results for Cc1c(C(=O)N2CCN(C(=O)c3ccccc3)CC2)oc2ccc(F)cc12 ?
Tb PYK inh: 4.0%; RE007 growth inh: 9.9%

High-throughput results: PubChem, National Center for Advancing Translational Sciences (NCATS)
